The full data set covers some 7,900 targets. This sample favours those with a hit. About 0.6% of all pairs of compound and target were hits.
Assays:
Assay in all cases: log2 fold change, soluble protein after heating vs DMSO (PISA); higher = thermal stabilisation; K562 cells, 10 uM, 30 min; active = over 0.2 and 3.5 SD of the protein, either way, in both replicates (recomputed)
[1] = compound: C1=CC=C(C=C1)[C@H](COC2=CC3=C(C=C2)NC(=O)N3)NC(=O)C4=CC=CN(C4=O)CC5=CC(=C(C=C5)F)F
How it was run: (§1)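 K562 cells at 2×10^6 cells/mL were treated with 10 μM compound for 30 min. Aliquots were heated for 3 min across 48°C-58°C, pooled, and extracted in PBS with 0.5% NP-40 at 4°C; soluble protein was the supernatant after 21,000xg for 90 min. Soluble protein was quantified by TMTpro 16plex LC-MS/MS with channel sums equalised, and reported as log2 fold change in thermal stability against DMSO controls, with values from duplicates.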

[2] = compound: CC1=C(SC2=C1C(=N[C@H](C3=NN=C(N32)C)CC(=O)N)C4=CC=C(C=C4)Cl)C
How it was run: as §1

[3] = compound: CC1=C2C(=CC=C1)N=C(N(C2=O)C3=CC=CC=C3C)CN4C=NC5=C(N=CN=C54)N
How it was run: as §1

[4] = compound: Cc1sc2c(c1C)C(c1ccc(Cl)cc1)=N[C@@H](CC(=O)OC(C)(C)C)c1nnc(C)n1-2
How it was run: as §1

[5] = compound: c1ccc([C@@H]2C[C@H]2NC2CCNCC2)cc1
How it was run: as §1

Measured: log2 fold change

TERF2IP (UniProt Q9NYB0)
UniProt Q9NYB0, sequence (Q9NYB0 whole entry, looked up): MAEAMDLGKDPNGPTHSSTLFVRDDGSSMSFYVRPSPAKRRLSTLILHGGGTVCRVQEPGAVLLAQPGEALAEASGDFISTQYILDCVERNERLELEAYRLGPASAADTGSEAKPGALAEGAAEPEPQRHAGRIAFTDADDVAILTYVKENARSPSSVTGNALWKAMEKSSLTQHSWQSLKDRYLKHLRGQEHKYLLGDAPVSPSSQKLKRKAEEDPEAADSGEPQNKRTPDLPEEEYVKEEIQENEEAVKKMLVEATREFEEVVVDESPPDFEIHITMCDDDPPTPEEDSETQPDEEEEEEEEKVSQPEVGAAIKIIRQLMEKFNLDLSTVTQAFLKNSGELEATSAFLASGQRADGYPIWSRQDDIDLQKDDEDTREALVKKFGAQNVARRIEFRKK
inactive: [1] 0.003 | [2] 0.01 | [3] 0.004 | [4] -0.01 | [5] 0.066

STK38L (UniProt Q9Y2H1)
UniProt Q9Y2H1, sequence (Q9Y2H1 whole entry, looked up): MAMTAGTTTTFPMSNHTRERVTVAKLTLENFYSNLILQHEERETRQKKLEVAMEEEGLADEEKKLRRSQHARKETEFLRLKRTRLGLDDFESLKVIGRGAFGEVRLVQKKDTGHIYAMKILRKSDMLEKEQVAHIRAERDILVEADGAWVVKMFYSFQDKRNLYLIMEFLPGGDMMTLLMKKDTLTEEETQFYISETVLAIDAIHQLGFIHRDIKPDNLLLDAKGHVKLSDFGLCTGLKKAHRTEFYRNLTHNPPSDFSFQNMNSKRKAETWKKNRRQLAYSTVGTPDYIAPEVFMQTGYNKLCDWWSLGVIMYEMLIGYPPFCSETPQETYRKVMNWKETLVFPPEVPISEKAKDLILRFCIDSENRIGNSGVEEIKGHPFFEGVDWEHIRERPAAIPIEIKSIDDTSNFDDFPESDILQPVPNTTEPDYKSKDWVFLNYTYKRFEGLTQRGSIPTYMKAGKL
inactive: [1] -0.009 | [3] 0.162 | [4] 0.07 | [5] 0.224
active: [2] 0.472

SSR3 isoform 2 (UniProt Q9UNL2)
UniProt Q9UNL2, sequence (Q9UNL2 whole entry, looked up): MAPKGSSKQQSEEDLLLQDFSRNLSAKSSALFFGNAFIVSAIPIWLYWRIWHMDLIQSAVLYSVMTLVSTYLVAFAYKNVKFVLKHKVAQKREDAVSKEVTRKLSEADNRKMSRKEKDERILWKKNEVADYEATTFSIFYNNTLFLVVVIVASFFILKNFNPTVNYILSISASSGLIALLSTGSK
inactive: [1] 0.016 | [2] -0.087 | [3] -0.107 | [4] -0.078 | [5] -0.168

TM9SF2 (UniProt Q99805)
UniProt Q99805, sequence (Q99805 whole entry, looked up): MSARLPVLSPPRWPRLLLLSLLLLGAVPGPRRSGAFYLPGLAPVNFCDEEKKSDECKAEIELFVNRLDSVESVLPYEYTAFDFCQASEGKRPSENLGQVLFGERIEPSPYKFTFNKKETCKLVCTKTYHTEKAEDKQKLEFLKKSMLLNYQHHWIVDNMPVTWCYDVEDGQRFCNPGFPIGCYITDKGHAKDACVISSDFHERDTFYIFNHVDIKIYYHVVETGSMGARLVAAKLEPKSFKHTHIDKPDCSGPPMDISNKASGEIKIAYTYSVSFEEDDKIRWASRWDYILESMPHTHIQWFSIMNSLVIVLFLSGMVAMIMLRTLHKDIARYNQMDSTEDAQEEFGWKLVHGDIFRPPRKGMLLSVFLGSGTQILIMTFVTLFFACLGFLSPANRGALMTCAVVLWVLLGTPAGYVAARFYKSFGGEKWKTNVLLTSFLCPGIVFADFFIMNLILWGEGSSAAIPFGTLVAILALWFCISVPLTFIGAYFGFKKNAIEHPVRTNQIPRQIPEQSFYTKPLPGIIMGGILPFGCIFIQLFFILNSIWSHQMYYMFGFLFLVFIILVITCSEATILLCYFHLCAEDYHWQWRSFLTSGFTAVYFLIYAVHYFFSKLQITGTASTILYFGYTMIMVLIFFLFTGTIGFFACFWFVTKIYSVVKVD
inactive: [1] 0.018 | [2] 0.035 | [3] 0.054 | [4] -0.044 | [5] -0.028

From the supplement of paper PMC10849652
